In PubChem BioAssay (Tox21):
“And” between values parts separate entries of the source, which are not always exact repeats. Identical values can stand only once. Records with an inconclusive call do not appear. Entries that show only a call come without a potency. Some compounds were tested as several samples or in several runs, with calls that do not always agree. The source made the active and inactive calls. Unless noted, the call rests on the fitted dose curve; in most records, active means well fitted curve in the direction sought with a large enough effect in the repeat runs; inconclusive means weak or mixed curves; inactive means no such curve, though single readings can be large; an effect the other way counts as inactive or inconclusive.

Assays:
[1] = Human pregnane X receptor (PXR) small molecule agonists, qHTS cell viability counter screen (AID 1346977); further: nearly all actives have a fitted effect of over 50% in size; further: potency means the concentration at half of the fitted maximal effect
Procedure, shortened: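 HepG2 cells stably carrying the PXR-Luc reporter are cultured with 5% charcoal-stripped FBS and treated with compounds for 24hr. CellTiter-Fluor is added at 23hr and fluorescence is read after 1hr.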

[2] = Caspase-3/7 induction in HepG2 cells by small molecules, qHTS assay (AID 1346978); further: nearly all actives have a fitted effect of over 15% in size; further: potency means the concentration at half of the fitted maximal effect
Procedure, shortened: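 Caspase-3/7 induction was measured by Caspase-Glo 3/7 luminescence (30 min, room temperature) after a 17 hr compound exposure of wild-type HepG2 cells seeded at 2,000 per well and pre-incubated 5 hr.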

[3] = Caspase-3/7 induction in CHO-K1 cells by small molecules, qHTS cell viability counter screen (AID 1346979); further: nearly all actives have a fitted effect of over 35% in size; further: potency means the concentration at half of the fitted maximal effect
Procedure, shortened: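 Seeding: 1,500 CHO-K1 cells/well. Rest: 5hr, 37C. Treatment: compounds in DMSO, 16hr. Read: CellTiter-Fluor, 1hr, fluorescence.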

[4] = Caspase-3/7 induction in CHO-K1 cells by small molecules, qHTS assay (AID 1346980); further: nearly all actives have a fitted effect of over 15% in size
Procedure, shortened: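 Luminescent Caspase-Glo 3/7 read (30min, room temperature) quantified apoptosis induction. Cells were wild-type CHO-K1, treated with compound for 17hr at 37 C and 5% CO2.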

[5] = molecular target: Nuclear receptor subfamily 1 group I member 2 (Homo sapiens) (UniProt O75469); assay: Human pregnane X receptor (PXR) small molecule agonists, qHTS assay (AID 1346982); further: nearly all actives have a fitted effect of over 35% in size; further: potency means the concentration at half of the fitted maximal effect
Procedure, shortened: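 PXR-Luc HepG2 cells (CYP3A4 promoter-driven luciferase) were seeded in medium with 5% charcoal-stripped FBS, left 5 hr at 37 C, then exposed to compounds in DMSO for 24 hr. Luminescence was read after ONE-Glo addition.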

[6] = molecular target: Acetylcholinesterase (Homo sapiens) (UniProt P22303); assay: Acetylcholinesterase (AChE) small molecule antagonists: colormetric cell-based qHTS assay (AID 1347395; calls by dose curve; further: nearly all actives have a fitted effect of over 30% in size; further: potency means the concentration at half of the fitted maximal effect)
Procedure, shortened: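 Quantitative HTS in attached SH-SY5Y cells: 30 min compound exposure, then 90 min with acetylthiocholine and DTNB at 37 C; colour from thiocholine reports AChE activity.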

[7] = Caspase-3/7 induction in HepG2 cells by small molecules, qHTS cell viability counter screen (AID 1346981); further: nearly all actives have a fitted effect of over 30% in size; further: potency means the concentration at half of the fitted maximal effect
Procedure, shortened: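 Wild-type HepG2 cells (2,000/well) were allowed to settle for 5 hr at 37 C, 5% CO2, then dosed with compounds in DMSO by pin transfer. After 16 hr at 37 C, CellTiter-Fluor was added and fluorescence read 1 hr later.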

Chain of Acetylcholinesterase (Homo sapiens) (P22303 whole entry, looked up): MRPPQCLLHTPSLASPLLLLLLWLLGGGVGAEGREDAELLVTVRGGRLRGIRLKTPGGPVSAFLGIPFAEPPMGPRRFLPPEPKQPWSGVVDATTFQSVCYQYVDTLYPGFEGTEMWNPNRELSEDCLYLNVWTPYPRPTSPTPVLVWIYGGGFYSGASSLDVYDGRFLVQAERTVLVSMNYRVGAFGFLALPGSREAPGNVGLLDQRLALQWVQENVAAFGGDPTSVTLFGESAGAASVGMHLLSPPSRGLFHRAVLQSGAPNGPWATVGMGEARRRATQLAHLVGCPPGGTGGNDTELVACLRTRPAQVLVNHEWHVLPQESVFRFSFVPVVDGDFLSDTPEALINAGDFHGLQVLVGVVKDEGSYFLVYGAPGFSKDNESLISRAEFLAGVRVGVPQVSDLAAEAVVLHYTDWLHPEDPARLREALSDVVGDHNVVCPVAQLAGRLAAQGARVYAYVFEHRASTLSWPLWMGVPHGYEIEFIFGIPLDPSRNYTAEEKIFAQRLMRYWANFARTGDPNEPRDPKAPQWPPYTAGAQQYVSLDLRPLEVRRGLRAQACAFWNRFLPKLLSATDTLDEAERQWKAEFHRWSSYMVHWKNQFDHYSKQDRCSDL
Chain of Nuclear receptor subfamily 1 group I member 2 (Homo sapiens) (O75469 whole entry, looked up): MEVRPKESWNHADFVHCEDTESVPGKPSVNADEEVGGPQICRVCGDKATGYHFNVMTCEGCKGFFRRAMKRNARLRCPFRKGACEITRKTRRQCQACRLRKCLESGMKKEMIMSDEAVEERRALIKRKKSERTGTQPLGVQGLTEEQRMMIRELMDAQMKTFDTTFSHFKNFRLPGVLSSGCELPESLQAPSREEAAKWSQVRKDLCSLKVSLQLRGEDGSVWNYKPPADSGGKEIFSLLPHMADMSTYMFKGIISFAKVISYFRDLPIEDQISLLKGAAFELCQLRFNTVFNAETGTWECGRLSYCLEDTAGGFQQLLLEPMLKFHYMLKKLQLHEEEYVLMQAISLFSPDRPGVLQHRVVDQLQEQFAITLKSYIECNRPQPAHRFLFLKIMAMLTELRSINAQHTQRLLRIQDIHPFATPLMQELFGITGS

| Structure (SMILES) | Potency [1] | Potency [2] | Potency [3] | Potency [4] | Potency [5] | Potency [6] | Potency [7] |
| --- | --- | --- | --- | --- | --- | --- | --- |
| Nc1ncn[nH]1 | inactive | inactive | inactive | inactive | inactive | inactive |  |
| COC(=O)Nc1nc2ccccc2[nH]1 | inactive | 6.11 µM (active) and inactive |  | inactive | 54.5 µM (active) | inactive |  |
| Nc1ccc2ccccc2c1 | inactive | inactive | inactive | inactive | 46.9 µM (active) and 43.3 µM (active) | inactive |  |
| Cc1cccc(N=Nc2ccc(N(C)C)cc2)c1 | inactive | 7.83 µM (active) and 2.43 µM (active) | 62.2 µM (active) and 43.3 µM (active) | inactive | 221 nM (active) and 3.06 µM (active) | inactive |  |
| Clc1ccc(C(Cl)(Cl)Cl)cc1 | inactive | inactive | inactive | inactive | inactive | inactive |  |
| CCCCOCC1CO1 (stereo not given) | inactive | inactive | inactive | inactive | inactive | inactive |  |
| O=C(O)CF | inactive | inactive | inactive | inactive | inactive | inactive |  |
| COP(=S)(OC)SCn1nnc2ccccc2c1=O | inactive | inactive |  | inactive | 53.4 µM (active) |  | inactive |
| N#Cc1c(Cl)c(Cl)c(Cl)c(C#N)c1Cl | 12.6 µM (active) and 13.7 µM (active) | inactive | 1.07 µM (active) and 1.72 µM (active) |  | 950 nM (active) and 1.93 µM (active) | 15.6 µM (active) and 17.8 µM (active) | 23.9 µM (active) and 54.5 µM (active) |
| CCC/C=N/O | inactive | inactive | inactive | inactive | inactive | inactive |  |
| OC(c1ccc(Cl)cc1)(c1cncnc1)c1ccccc1Cl (stereo not given) | inactive | inactive | 62.2 µM (active) | inactive | 31.2 µM (active) and 30.6 µM (active) | inactive |  |
| CCOP(=S)(OCC)OP(=S)(OCC)OCC | inactive | inactive | inactive | inactive | inactive | 8.18 µM (active) and 5.03 µM (active) |  |
| CCCCCCCCCc1ccc(O)cc1 | 61.1 µM (active) | 61.8 µM (active) and 27.3 µM (active) | 61.8 µM (active) and 54.5 µM (active) |  | 61.8 µM (active) and 61.1 µM (active) | inactive |  |
